Shown are actives, neighbours in structure and some others; about 20% of the full set was active somewhere.
HCMV antiviral = qHTS Assay for inhibitors of the human cytomegalovirus (HCMV); HFF cells, HCMV-luciferase reporter, 72 h; stronger effect = lower value; activity change, negative = inhibition, % at 57.5 µM; actives 4.5% (n = 410,000); in the data active means activity change below about -60%; inconclusive means no clear call, values can overlap the other calls; inactive means above about -39%; further: on the % scale 0 is the no-effect control and ±100 the full control effect
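Human foreskin fibroblasts infected with luciferase-reporter HCMV at MOI 1 PFU/cell, compounds at two doses. Luciferase measured 72 h post infection; normalized to buffer-only basal and Salinomycin (10uM) controls.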
Shiga toxin inh = A qHTS for Small Molecule Inhibitors of Shiga Toxin; Vero cells, Shiga toxin protein synthesis inhibition reporter; inhibition, % at 38.7 µM; actives 9.2% (n = 290,000); in the data active means inhibition mostly above about 28%, no sharp cut-off; inactive means mostly below about 43%; further: 0% is about no effect
Cycloheximide cs = Cycloheximide Counterscreen for Small Molecule Inhibitors of Shiga Toxin. max response, %. cell reporter, cycloheximide protein synthesis inhibition counterscreen. AID 2314, 2010. actives 12% (n = 300,000); in the data active means max response mostly above about 13%, no sharp cut-off; inactive means mostly below about 14%; further: read at 38.3 µM for the half of the compounds with a filed dose; 0% is about no effect
Pf growth 96h = Primary qHTS for delayed death inhibitors of the malarial parasite plastid, 96 hour incubation; P. falciparum luciferase reporter growth, 96 h; Potency, µM (highest dose often 28.7 µM), without a hit: top-dose activity change, negative = inhibition, hits mostly inhibitors; actives 6.9% (n = 320,000); further: potency means the concentration at half of the fitted maximal effect; on the % scale 0 is the no-effect control and ±100 the full control effect
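Luminescence readout: decreased luciferase signal marks inhibited growth of reporter-expressing P. falciparum in infected red cells (2% hematocrit, 0.05% parasitemia final), exposed to compound two generations (96 h, 37 C, 5% CO2).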
Pf growth 48h = Primary qHTS for delayed death inhibitors of the malarial parasite plastid, 48 hour incubation; actives 5.9% (n = 310,000); P. falciparum luciferase growth in erythrocytes, 48 h; Potency, µM (series often up to 28.7 µM), inactives show at the top dose activity change, negative = inhibition, usual class: inhibitors; AID 504832, 2011; further: potency means the concentration at half of the fitted maximal effect; on the % scale 0 is the no-effect control and ±100 the full control effect
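First compound was added to culture medium, then infected red cells at 0.1% parasitemia and 2% hematocrit (final). After incubation at 37 C under 5% CO2, luciferase detection reagent was dispensed and light output recorded.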
The depositor's hits bear a star; [ ] = dose if it differs, or a comment. Unless noted, the call rests on the fitted dose curve; in most records, active means well fitted inhibition curve with a large enough effect; inconclusive means small, poorly fitted or top-dose-only effect, or another doubt; inactive means no such curve, though single readings can be large or run the other way.

Screening O=C(NN1C(=O)c2ccccc2NC1c1ccoc1)c1ccccc1 (stereo not given) returned HCMV antiviral -4, Shiga toxin inh 24, Cycloheximide cs 5, Pf growth 96h 49% and Pf growth 48h 84%.
For COc1ccc(C(=O)Nc2cc(C)c(NC(=O)c3ccccn3)cn2)cc1 the results were HCMV antiviral 2, Shiga toxin inh 48*, Cycloheximide cs 40*, Pf growth 96h -40% and Pf growth 48h 61%.
`COc1cccc(CNS(=O)(=O)c2ccc3c(c2)CCN3C(=O)C2CC2)c1` gave HCMV antiviral -29, Shiga toxin inh -5, Cycloheximide cs 3, Pf growth 96h inconclusive and Pf growth 48h -14%.
Screening CNC(=O)c1c(NC(=O)CS(=O)(=O)c2ccc(F)cc2)sc(C)c1C returned HCMV antiviral -21, Pf growth 96h 3% and Pf growth 48h 2%.
For CCOc1ccccc1N(C(C)=O)S(=O)(=O)c1ccc(Cl)cc1 the results were HCMV antiviral -25, Shiga toxin inh -8, Cycloheximide cs 0, Pf growth 96h 4% and Pf growth 48h -24%.
CCCCn1nc(NC(=O)c2cccs2)c2cc3cc(OC)ccc3nc21 was read as HCMV antiviral -36, Shiga toxin inh -3, Cycloheximide cs 14 and Pf growth 48h inconclusive.
`COc1ccc(CNC(=S)Nc2cccc(F)c2)cc1` gave HCMV antiviral 0, Shiga toxin inh 28*, Cycloheximide cs 12*, Pf growth 96h 0% and Pf growth 48h -25%.
CCOc1ccc(/C=N/N(C)c2ccccc2)cc1OC was read as HCMV antiviral 150, Shiga toxin inh 64*, Cycloheximide cs 25* and Pf growth 96h -30%.
Screening CCc1ccc(OCC(=O)NCCOc2ccccc2)cc1 returned HCMV antiviral -14, Shiga toxin inh 66, Cycloheximide cs 27* and Pf growth 96h 6%.
`COCCn1c(SCc2cccc([N+](=O)[O-])c2)nc2ccccc2c1=O` gave HCMV antiviral inconclusive, Shiga toxin inh -3, Cycloheximide cs -6, Pf growth 96h inconclusive and Pf growth 48h 9.3µM*.
O=C(Cc1ccc([N+](=O)[O-])cc1)Nc1cccc(C(F)(F)F)c1 was read as HCMV antiviral inconclusive, Shiga toxin inh -4, Cycloheximide cs -4, Pf growth 96h inconclusive and Pf growth 48h -10%.
Screening CCCC#Cc1ccc2c(c1)O[C@H](CN(C)C(=O)CC1CC1)[C@H](C)CN([C@@H](C)CO)S2(=O)=O returned HCMV antiviral -29.
For Cn1c(N)c(C(=O)COC(=O)CC(NC(=O)c2ccccc2Cl)c2ccccc2)c(=O)n(C)c1=O (stereo not given) the results were HCMV antiviral 41, Shiga toxin inh -8, Cycloheximide cs -2, Pf growth 96h inconclusive and Pf growth 48h 1.3µM*.
Screening COc1ccc(-c2csc(=Nc3ccccc3)n2CCO)cc1 returned HCMV antiviral -62*, Shiga toxin inh 41*, Cycloheximide cs 16*, Pf growth 96h -1% and Pf growth 48h 8%.
Screening Cc1ccccc1NS(=O)(=O)c1cc(OCC(N)=O)c(C)cc1Cl returned HCMV antiviral -5, Shiga toxin inh -6, Cycloheximide cs -1, Pf growth 96h 10µM* and Pf growth 48h 55%.
`CCN(CC)c1ccc(NC(=O)CN2CCN(S(=O)(=O)c3cc(Cl)ccc3OC)CC2)cc1` gave HCMV antiviral -31, Shiga toxin inh 6, Cycloheximide cs 6 and Pf growth 48h 10µM*.
Screening CCOC(=O)C1=C(C)N(C)C(C)=C(C(=O)OCC)C1c1ccncc1 returned HCMV antiviral 78, Shiga toxin inh -8, Cycloheximide cs -1, Pf growth 96h 17% and Pf growth 48h inconclusive.
Screening COc1ccc(C(=O)NCc2nnc(SCC(=O)NCc3ccco3)o2)cc1 returned HCMV antiviral -25, Shiga toxin inh -11, Cycloheximide cs -1, Pf growth 96h inconclusive and Pf growth 48h 7%.
CC(=O)c1cccc(NC(=O)c2ccc3ccccc3c2)c1 was read as HCMV antiviral 85, Cycloheximide cs 28*, Pf growth 96h -10% and Pf growth 48h 151%.
`COc1ccc(C(=O)N2CCNC(=O)C2CC(=O)Nc2ccc(C)c(C)c2)cc1` (stereo not given) gave HCMV antiviral -12, Shiga toxin inh -17, Cycloheximide cs 0, Pf growth 96h 9.3µM* and Pf growth 48h 11%.
Screening CCCc1cc(C(=O)Nc2cccnc2Cl)no1 returned HCMV antiviral -1, Shiga toxin inh 59*, Cycloheximide cs 55* and Pf growth 96h 12µM*.
`Cc1noc(/C=C/c2ccccc2F)c1S(=O)(=O)N1CCC(C(=O)NCC(C)c2ccccc2)CC1` (stereo not given) gave HCMV antiviral 108.
Screening CCOC(=O)c1cccc(-[n+]2c(-c3ccccc3)cc(-c3ccccc3)cc2-c2ccccc2)c1 returned HCMV antiviral -99*, Pf growth 96h 0.59µM* and Pf growth 48h 1.9µM*.
COc1ccc(-c2csc(NC(=S)NC(=O)c3ccco3)n2)cc1 was read as HCMV antiviral -19, Shiga toxin inh -22, Cycloheximide cs 5, Pf growth 96h 12% and Pf growth 48h 30%.
Nc1nc(NCCN2CCOCC2)nc(NCc2ccccc2)c1[N+](=O)[O-] was read as HCMV antiviral -13, Shiga toxin inh -11, Cycloheximide cs 1, Pf growth 96h 8.3µM* and Pf growth 48h 6.6µM*.
Screening COc1ccc2[nH]c(C)c(CCNC(=S)Nc3cccc(C)c3)c2c1 returned HCMV antiviral inconclusive, Shiga toxin inh -10, Cycloheximide cs -2, Pf growth 96h inconclusive and Pf growth 48h inconclusive.
`CC(=O)OC1N=C(c2ccccc2)c2cc(C)ccc2NC1=O` (stereo not given) gave HCMV antiviral 5, Shiga toxin inh -40, Cycloheximide cs -1, Pf growth 96h 38% and Pf growth 48h 3%.
`COc1ccccc1-c1ccc(SCc2ccc(F)cc2)nn1` gave HCMV antiviral 29, Shiga toxin inh 65*, Cycloheximide cs 39*, Pf growth 96h 84% and Pf growth 48h 39%.
For Cc1ccc(Oc2cc(NN3CCCCC3)c([N+](=O)[O-])cc2[N+](=O)[O-])c(Cl)c1 the results were HCMV antiviral 15, Shiga toxin inh -6, Cycloheximide cs 1, Pf growth 96h 13µM* and Pf growth 48h inconclusive.
Screening CC(C)CC(=O)N1CCN(C(=O)c2ccc(F)cc2)CC1 returned HCMV antiviral 21, Shiga toxin inh -7, Cycloheximide cs 0, Pf growth 96h 13µM* and Pf growth 48h 13%.
Cc1ccc(-n2nnnc2Sc2ccc(S(=O)(=O)NCCN(C)C)cc2[N+](=O)[O-])cc1 was read as HCMV antiviral -100*, Shiga toxin inh 19, Cycloheximide cs 15, Pf growth 96h inconclusive and Pf growth 48h inconclusive.
For Cc1ccc(N(CC(=O)Nc2ccc(C)c(F)c2)S(=O)(=O)c2c(C)n[nH]c2C)cc1 the results were HCMV antiviral -4.
Screening Cc1ccc(NC(=O)c2ccco2)nc1 returned HCMV antiviral 10.
`O=C(CCN1C(=O)/C(=C/c2ccc(F)cc2)SC1=S)NC1CCS(=O)(=O)C1` (stereo not given) gave HCMV antiviral inconclusive, Shiga toxin inh -2, Cycloheximide cs -5, Pf growth 96h inconclusive and Pf growth 48h -14%.
